# Test results taken from PubChem BioAssay (Tox21).
# Values without a mark were called inactive. Where a call stands in place of a potency, no number is given. Calls of active or inactive are those of the source. The call rests on the fitted dose curve; in most records, active means well fitted activation curve with a large enough effect in the repeat runs; inconclusive means weak or mixed curves; inactive means flat fitted curve, though single readings scatter. Where a SMILES comes first, the peptide text is derived from it.
# Test: A CellTox Green Cytotoxicity Assay to monitor cytotoxicity in HEK293 cells - 0 hour (AID 1224869); further: nearly all actives have a fitted effect of over 50% in size
# Conditions: CellTox Green fluorescence; series mostly up to 76.8 µM
# In short: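 HEK293 cells premixed with CellTox Green dye were seeded at 600 cells/well and left 5 h at 37 C/5% CO2 before pin transfer of 23 nL compound in DMSO. Fluorescence from dye bound to dead-cell DNA was read during 40 h treatment.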
SMILES,Potency,cytotoxicity
CCO,inactive,
CC1=C(O)C(=O)C(C)O1 (configuration not stated),inactive,
COP(=O)(O)OP(=O)(O)OC,inactive,
COC(=O)c1ccccc1C(=O)O,inactive,
CCCCCCCCCCCCCCCCCCOCCO,,1.2% [at 15.8 µM]
CCNC(=O)NCc1cccc(Cl)c1,inactive,
OC1OCCOC1O (configuration not stated),inactive,
Cc1c(Cl)cccc1Cl,inactive,
CC(=O)OC1CCCCC1C(C)(C)C (configuration not stated),inactive,
CCCCCCC1(C)CCC(=O)O1 (configuration not stated),inactive,
C=CCCCCCCCC,inactive,
Cc1cc(C)c(C(=O)O)c(C)c1,inactive,
CC1(C)Cc2cccc(N)c2O1,inactive,
COC(C)(OC)OC,inactive,
O=C(NCN1CCOCC1)c1cnccn1,inactive,
COc1cc(/C=C/C(N)=O)cc(OC)c1OC,inactive,
CCCCOCC(C)O (configuration not stated),inactive,
COC(=O)CCCCC(CCSS/C(CCO)=C(\C)N(C=O)Cc1cnc(C)nc1N)SC(C)=O (configuration not stated),inactive,
C[C@]12CCC(=O)C=C1CC[C@H]1[C@@H]3CC[C@](O)(C(=O)CO)[C@@]3(C)C[C@H](O)[C@@]12F,inactive,

SMILES,Potency,cytotoxicity
CCn1cc(C(=O)O)c(=O)c2cnc(N3CCCC3)nc21,,1.5% [at 6.97 µM]
C[C@@H](O)C(=O)O,inactive,
O=C(Cl)c1ccccc1[N+](=O)[O-],inactive,
CC(=O)N[C@@H](CO)C(=O)N[C@@H](CC(=O)O)C(=O)N[C@@H](CCCCN)C(=O)N1CCC[C@H]1C(=O)O (Ac-SDKP-OH),inactive,
COc1cc(OC)nc(O[C@H](C(=O)O)C(OC)(c2ccccc2)c2ccccc2)n1,inactive,
CC1(C)CC(OC(=O)CCCCCCCCC(=O)OC2CC(C)(C)NC(C)(C)C2)CC(C)(C)N1,,-1.08% [at 15.8 µM]
CC1(C)O[C@H]2CC(=O)OC[C@]23[C@H]2CC[C@@]4(C)[C@H](c5ccoc5)OC(=O)[C@H]5O[C@]54[C@]2(C)C(=O)C[C@@H]13,inactive,
CC(N)CCCC(C)(C)O (configuration not stated),inactive,
COC(=O)c1cccc(Cl)c1,inactive,
CC(C)OC(=O)CCC(=O)OC(C)C,inactive,
CCN(CC)CCN,inactive,
CCOCCOCC,inactive,
C[C@H]1[C@@H](c2ccccc2)NC(=O)N1C,inactive,
CN(C)CCN(C)CCO,inactive,
CN(C)CCOC(=O)C(c1ccccc1)C1(O)CCCC1 (configuration not stated),inactive,
CC1=C(C(=O)O)N2C(=O)[C@@H](NC(=O)[C@H](N)C3=CCC=CC3)[C@H]2SC1,inactive,
CC(=O)O[C@H]1C[C@@H]2CC[C@@]1(C)C2(C)C,inactive,
Cc1ccc(C(C)NC(=O)[C@@H](NC(=O)OC(C)C)C(C)C)cc1 (some centres not stated),inactive,
